Whole data set: some 18,000 sequences, median “log2 normalized intensity” near 0.36, cut for the highest 2% near 7.3. Many of the other results were omitted from the sample, so the highest values are more common in it than they were.

This assay concerns the target T1, HNF4alpha8 (COS-7 nuclear extract) (Homo sapiens, UniProt P41235-5 1-452).
T1 sequence: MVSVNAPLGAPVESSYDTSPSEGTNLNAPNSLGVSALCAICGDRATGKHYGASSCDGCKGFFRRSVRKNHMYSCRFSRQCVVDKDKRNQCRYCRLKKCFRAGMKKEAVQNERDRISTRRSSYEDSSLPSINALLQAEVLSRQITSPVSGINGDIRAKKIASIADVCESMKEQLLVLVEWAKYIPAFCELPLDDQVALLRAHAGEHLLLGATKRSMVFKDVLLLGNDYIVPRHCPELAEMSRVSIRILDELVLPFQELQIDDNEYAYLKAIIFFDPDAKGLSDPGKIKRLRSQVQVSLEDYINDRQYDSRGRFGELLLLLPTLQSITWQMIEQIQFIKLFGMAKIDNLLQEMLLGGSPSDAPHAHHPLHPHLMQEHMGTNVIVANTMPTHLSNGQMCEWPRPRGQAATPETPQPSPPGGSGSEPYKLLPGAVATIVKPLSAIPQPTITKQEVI
In words: protein-binding microarray; COS-7 nuclear extract on double-stranded Agilent 4x180k PBM; binding buffer, salt, pH and temperature not given in the material; high values mean tight binding. Particulars: chain copies: 2; label: 3' end of strand 1 on the slide; dsDNA, one strand shown. The essentials:
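Double-stranded oligonucleotides of ~60 nt, representing ~44,000 test sequences in quadruplicate, made up a custom Agilent SurePrint G3 4x180k array. Nuclear extracts from COS-7 cells transiently transfected by CaPO4 with a human HNF4α isoform expression vector were applied, and bound HNF4α was imaged at 2-µm resolution on an Agilent G2565CA scanner. Binding signal refers to the background-corrected, normalized gProcessedSignal output of Agilent software.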
Regarding “TCCCTGAAGGCCAGGCAGCACAATTTGTGTGCCTAGGGAGATTAGAGTATCGGTCGA”, the binding signal came to -0.959 log2 normalized intensity.
With “GGGATGGACTTTGGCCCTCAGCCCAATGTGGCCTAGGGAGATTAGAGTATCGGTCGA”, the binding signal stood at 7.1 log2 normalized intensity.
For “TTTTAAATACCTTTTTGGGACTGATAACTTGCCTAGGGAGATTAGAGTATCGGTCGA”, the binding signal came to 1.23 log2 normalized intensity.
Regarding “TTGCCATGACCTTTGAAGCCCAGAACACTCGCCTAGGGAGATTAGAGTATCGGTCGA”, the binding signal was found to be 4.51 log2 normalized intensity.
The same measure for “AAAGGTCACCAGTGAGCCAAGGTACCCTGGGCCTAGGGAGATTAGAGTATCGGTCGA”: 1.29 log2 normalized intensity; for “TTTGGACCTGGCCTGCGGGGTCAGGCCGTGGCCTAGGGAGATTAGAGTATCGGTCGA”: 2.71 log2 normalized intensity; for “TTATCAGGACTTTGTGATTACATTGAGTCCGCCTAGGGAGATTAGAGTATCGGTCGA”: 1.97 log2 normalized intensity.
“AGTGTAAGGACATTGCCCCCTATGTAAAGGGCCTAGGGAGATTAGAGTATCGGTCGA”: the binding signal stood at 4.09 log2 normalized intensity.
The same measure for “AAAGGGCAAAGGTCAGCTCATTCCCTAGGGGCCTAGGGAGATTAGAGTATCGGTCGA”: 6.71 log2 normalized intensity; for “AATCAAACTGAACTTTGAAACAAGCCCATCGCCTAGGGAGATTAGAGTATCGGTCGA”: 3.87 log2 normalized intensity.
With “TGACTACCAGGTTCTGTACTTTGGAACCTGGCCTAGGGAGATTAGAGTATCGGTCGA”, the binding signal was 7.01 log2 normalized intensity.
In the case of “CATCGGACTTTGATCTGCCACATACCTTTAGCCTAGGGAGATTAGAGTATCGGTCGA”, the binding signal turned out to be 5.04 log2 normalized intensity.
Consider “TCTACACTGCTTACCCTGCAGTGTGACCTTGCCTAGGGAGATTAGAGTATCGGTCGA”, for which the binding signal was 4.68 log2 normalized intensity.
For the sequence “CCTTTCTACTGCCAGCCAGGGCCACCCATCGCCTAGGGAGATTAGAGTATCGGTCGA”, the binding signal came out at 0.592 log2 normalized intensity.
In the case of “ATGTGGTATTAACATGTAAATATGACCTTTGCCTAGGGAGATTAGAGTATCGGTCGA”, the binding signal is 8.01 log2 normalized intensity.
For “TTTCTGTCCAGAGTTTAAATGACCTCTGCCGCCTAGGGAGATTAGAGTATCGGTCGA”, the binding signal stood at 4.72 log2 normalized intensity.
The same measure for “ATGACCCAAACTTCACAAAAATGAGTGCAAGCCTAGGGAGATTAGAGTATCGGTCGA”: -0.806 log2 normalized intensity.
Turning to “TCCACAGTCAAGGCCAAAGGTTAAAAATAAGCCTAGGGAGATTAGAGTATCGGTCGA”, the binding signal was found to be 4.8 log2 normalized intensity.
Consider “CCGCGGCGGGCCCTCGACCTTTGCCCTCCAGCCTAGGGAGATTAGAGTATCGGTCGA”, for which the binding signal stood at 9.76 log2 normalized intensity.
On to “AGAGGAAGATCTTTTTGATGACTTTGTAGGGCCTAGGGAGATTAGAGTATCGGTCGA”, for which the binding signal was 0.915 log2 normalized intensity.
The same measure for “GAAGGAGCACCAATGACCTTTGACCCTTCTGCCTAGGGAGATTAGAGTATCGGTCGA”: 11.2 log2 normalized intensity; for “TTGCAGACCTTGGTCAAAGTGACACATTCCGCCTAGGGAGATTAGAGTATCGGTCGA”: 0.772 log2 normalized intensity; for “CTATGACCTTTCACCTTTTAGCTTGGCATGGCCTAGGGAGATTAGAGTATCGGTCGA”: 5.08 log2 normalized intensity.
The same measure for “CTTCTTTGAAAGTTTGGTGGACTTTGGCCGGCCTAGGGAGATTAGAGTATCGGTCGA”: 10.1 log2 normalized intensity; for “CTCAAGTGACCTTTGACCTCTGGCCTTTGCGCCTAGGGAGATTAGAGTATCGGTCGA”: 10.3 log2 normalized intensity.
With “GAGGTCTGGACCCTTGGCACTTTCACGATAGCCTAGGGAGATTAGAGTATCGGTCGA”, the binding signal was 1.79 log2 normalized intensity.
The same measure for “AAACCTCCCCCAAACCAAAGAGAAATGGTGGCCTAGGGAGATTAGAGTATCGGTCGA”: 3.41 log2 normalized intensity; for “ACTTTGGAACTCAGTTAATGTACAGAGTATGCCTAGGGAGATTAGAGTATCGGTCGA”: 0.96 log2 normalized intensity.
The same measure for “CTCTGTATTGTAAAAGAAAGTGAGCAGGCAGCCTAGGGAGATTAGAGTATCGGTCGA”: -0.689 log2 normalized intensity; for “GAGTCTGTTGTCTAACATTTTTGACCTTCAGCCTAGGGAGATTAGAGTATCGGTCGA”: 4.68 log2 normalized intensity; for “ATTGGCCCTTTGACCTTTAATCAAGGGCTGGCCTAGGGAGATTAGAGTATCGGTCGA”: 5.91 log2 normalized intensity.
The same measure for “TCTCGCTGCTTCGGCCTTTGACCTCGTGATGCCTAGGGAGATTAGAGTATCGGTCGA”: 7.09 log2 normalized intensity; for “GAGTCCAAACTGGGACCTGTGACACTCTGCGCCTAGGGAGATTAGAGTATCGGTCGA”: 0.644 log2 normalized intensity; for “AGGTACTAAGAGATTTGAATATGTACATGGGCCTAGGGAGATTAGAGTATCGGTCGA”: 0.942 log2 normalized intensity.
For the sequence “CTGGGGCCACCCTCCTCTCTGGGTCAAAGGGCCTAGGGAGATTAGAGTATCGGTCGA”, the binding signal is 5.36 log2 normalized intensity.
Consider “AGCATATTTGGCCACATCCTGTCTCCTTTAGCCTAGGGAGATTAGAGTATCGGTCGA”, for which the binding signal is 1.11 log2 normalized intensity.
For “CATACCAGGTGTAAAGTCTGGCATACAGGGGCCTAGGGAGATTAGAGTATCGGTCGA”, the binding signal was determined as 0.00259 log2 normalized intensity.
The same measure for “GTGTCATTGTTATTTACGGTGGGCACCTCAGCCTAGGGAGATTAGAGTATCGGTCGA”: 0.235 log2 normalized intensity; for “CTTTAACGACCTTTGGACTTGAATTATCCTGCCTAGGGAGATTAGAGTATCGGTCGA”: 8.83 log2 normalized intensity; for “TATCAGCTCTCCGTGGACTTTGCCCCCTACGCCTAGGGAGATTAGAGTATCGGTCGA”: 11.3 log2 normalized intensity.
On to “CCCTTTGACCTCTGCTTCCTGCTACAGAGCGCCTAGGGAGATTAGAGTATCGGTCGA”, for which the binding signal was determined as 2.76 log2 normalized intensity.
With “GGCTGCAGAGGTTTCGCAAGGACGTGACCTGCCTAGGGAGATTAGAGTATCGGTCGA”, the binding signal is 3.33 log2 normalized intensity.
The same measure for “GATAAGCGTATTTCAACCTTTGATCTATAAGCCTAGGGAGATTAGAGTATCGGTCGA”: 6.82 log2 normalized intensity.
On to “CTGAATCTCCCAGTGCTTTGATCTTCAACTGCCTAGGGAGATTAGAGTATCGGTCGA”, for which the binding signal turned out to be 0.419 log2 normalized intensity.
Take “AGAATGTGGTTCTTTTCATTAAATATTTAAGCCTAGGGAGATTAGAGTATCGGTCGA”: the binding signal was found to be 0.534 log2 normalized intensity.
